About 79,000 compounds went through this panel and 15% of them were active in at least one assay; those are over-represented in the sample as a whole. The source made the active and inactive calls. No stated cut-off is given here; in the data, active means growth inhibition above about 70%; inactive means the rest.
Experiments:
[1] = NCI Yeast Anticancer Drug Screen. Data for the rad52 strain (AID 147);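 further: 0% = growth of vehicle-treated control cultures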; details: S. cerevisiae rad52 mutant growth inhibition, active compounds read high
Procedure, shortened: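 The repair-mutant yeast strain was incubated with compounds, then growth was read and inhibition derived relative to vehicle.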

[2] = NCI Yeast Anticancer Drug Screen. Data for the wt1 strain (AID 149);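 further: 0% = growth of vehicle-treated wt1 cultures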; details: S. cerevisiae wt1 strain (SPY 50644) growth inhibition, active compounds read high
Procedure, shortened: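 Using yeast strain wt1, compound-induced growth inhibition was determined against vehicle-treated cultures.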

[3] = NCI Yeast Anticancer Drug Screen. Data for the rad50EPP+ strain (AID 151);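 further: 0% = growth of vehicle-treated control cultures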; details: S. cerevisiae rad50 mutant strain, active compounds read high
Procedure, shortened: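 Vehicle-normalised growth inhibition; rad50EPP+ yeast strain, altered in DNA damage repair, compound-treated.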

[4] = NCI Yeast Anticancer Drug Screen. Data for the rad50 strain (AID 155);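 further: 0% = growth of vehicle-only cultures of the same strain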; details: S. cerevisiae rad50 strain growth inhibition, active compounds read high
Procedure, shortened: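 Relative growth inhibition (compound vs vehicle) was measured in yeast with a defined repair-gene alteration.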

[5] = NCI Yeast Anticancer Drug Screen. Data for the mec2-1 strain (AID 157); details: S. cerevisiae mec2-1 strain, active compounds read high
Procedure, shortened: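 Mutant yeast (mec2-1) grown with compound; growth inhibition relative to vehicle control reported.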

[6] = NCI Yeast Anticancer Drug Screen. Data for the rad14 strain (AID 159);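 further: 0% = growth of vehicle-treated control cultures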; details: S. cerevisiae rad14 strain growth inhibition, active compounds read high
Procedure, shortened: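 Screen for anticancer potential: a yeast strain altered in DNA damage repair is grown with compound, and reduced growth is quantified against vehicle controls.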

[7] = NCI Yeast Anticancer Drug Screen. Data for the sgs1 mgt1 strain (AID 161);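 further: 0% = growth of cultures given vehicle only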; details: S. cerevisiae sgs1 mgt1 strain, active compounds read high
Procedure, shortened: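 Growth of a repair-deficient yeast mutant was monitored after compound treatment and expressed as inhibition relative to vehicle-treated cultures.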

[8] = NCI Yeast Anticancer Drug Screen. Data for the CLN2oe strain (AID 163);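 further: 0% = growth of vehicle-only control cultures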; details: S. cerevisiae CLN2oe strain, active compounds read high
Procedure, shortened: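 Compounds are applied to yeast harbouring a defined cell-cycle control change; reduced growth compared with vehicle-treated controls gives the value.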

[9] = NCI Yeast Anticancer Drug Screen. Data for the cln2 rad14 strain (AID 165);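 further: 0% = growth equal to vehicle treated cultures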; details: S. cerevisiae cln2 rad14 strain, active compounds read high
Procedure, shortened: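 Readout is yeast growth inhibition versus vehicle-treated controls, using a strain with cln2 and rad14 alterations exposed to compound.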

[10] = NCI Yeast Anticancer Drug Screen. Data for the bub3 strain (AID 167); details: S. cerevisiae bub3 mutant strain, active compounds read high
Procedure, shortened: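 Screening used yeast with an engineered genetic alteration affecting cell cycle control. Compound-exposed cultures were compared with vehicle cultures, and reduced growth was taken as inhibition.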

[11] = NCI Yeast Anticancer Drug Screen. Data for the wt2 strain (AID 169);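 further: 0% = growth of vehicle-treated yeast cultures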; details: S. cerevisiae wt2 strain growth inhibition, active compounds read high
Procedure, shortened: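 Against vehicle-treated controls, the growth of yeast exposed to each compound was compared, and the inhibition was recorded.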

[12] = NCI Yeast Anticancer Drug Screen. Data for the mlh1 strain (AID 171);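 further: 0% = growth of vehicle-treated control cultures of the same strain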; details: S. cerevisiae mlh1 strain growth inhibition, active compounds read high
Procedure, shortened: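 Measured: yeast growth. Reference: vehicle-treated controls. Organism: strain with a defined alteration affecting DNA damage repair or cell cycle control, treated with compound.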

[13] = NCI Yeast Anticancer Drug Screen. Data for the mlh1 rad18 strain (AID 175); details: S. cerevisiae mlh1 rad18 strain growth inhibition, active compounds read high
Procedure, shortened: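 Genetically defined yeast (DNA repair-deficient) exposed to compounds; growth inhibition determined relative to vehicle.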

[14] = NCI Yeast Anticancer Drug Screen. Data for the rad18 strain (AID 177); details: S. cerevisiae rad18 mutant growth inhibition, active compounds read high
Procedure, shortened: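 Vehicle-treated cultures served as the baseline for scoring compound-induced growth inhibition in DNA-repair-mutant yeast.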

[15] = NCI Yeast Anticancer Drug Screen. Data for the mgt1 strain (AID 153); details: S. cerevisiae mgt1 mutant growth inhibition, active compounds read high
Procedure, shortened: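 Vehicle-normalized growth inhibition is determined in mgt1 yeast, a strain selected for a defined alteration in DNA repair or cell cycle control.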

[16] = NCI Yeast Anticancer Drug Screen. Data for the sgs1 strain (AID 173);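 further: 0% = growth of vehicle-only control cultures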; details: S. cerevisiae sgs1 mutant, active compounds read high
Procedure, shortened: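 Each compound was added to cultures of the altered yeast strain. Growth was recorded, and inhibition was derived by comparison with vehicle controls.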

[17] = at 5.0 µM (retest, dose inferred, filed as 0.5)
[18] = at 50.0 µM (retest, dose inferred, filed as 5.0)

Measured: growth inhibition

Nc1cc2ccccc2cc1N
active: [3]; at 100.0 µM 76% | [4]; at 50.0 µM 89.3% | [5]; at 50.0 µM 91.5% | [7]; at 50.0 µM 88.7% | [9]; [18] 70% | [9]; at 50.0 µM 90.1% | [10]; [18] 95% | [10]; at 50.0 µM 90.5% | [13]; at 50.0 µM 90.8%
inactive: [1]; at 1.2 µM -47% | [1]; at 3.7 µM -35% | [1]; at 11.0 µM -41% | [1]; at 33.0 µM -39% | [1]; at 100.0 µM 25% | [2]; at 1.2 µM -28% | [2]; at 3.7 µM -14% | [2]; at 11.0 µM -17% | [2]; at 33.0 µM 3% | [2]; at 100.0 µM 20% | [3]; at 1.2 µM -37% | [3]; at 3.7 µM -13% | [3]; at 11.0 µM 40% | [3]; at 33.0 µM 59% | [4]; at 1.2 µM -33% | [4]; at 3.7 µM -23% | [4]; [17] 14% | [4]; at 11.0 µM -26% | [4]; at 33.0 µM 12% | [4]; [18] 17% | [4]; at 100.0 µM 63% | [5]; at 1.2 µM -41% | [5]; at 3.7 µM -45% | [5]; [17] 4% | [5]; at 11.0 µM -46% | [5]; at 33.0 µM -35% | [5]; [18] 15% | [5]; at 100.0 µM -15% | [6]; at 1.2 µM -15% | [6]; at 3.7 µM -17% | [6]; at 11.0 µM -13% | [6]; at 33.0 µM -16% | [6]; at 100.0 µM 6% | [7]; [17] 19% | [7]; [18] 26% | [8]; at 1.2 µM 10% | [8]; at 3.7 µM 4% | [8]; at 11.0 µM 4% | [8]; at 33.0 µM 23% | [8]; at 100.0 µM 45% | [9]; [17] 21% | [10]; at 1.2 µM -35% | [10]; at 3.7 µM -36% | [10]; [17] 25% | [10]; at 11.0 µM -30% | [10]; at 33.0 µM -38% | [10]; at 100.0 µM 24% | [11]; at 1.2 µM -18% | [11]; at 3.7 µM -18% | [11]; at 11.0 µM -25% | [11]; at 33.0 µM -34% | [11]; at 100.0 µM -28% | [12]; at 1.2 µM -22% | [12]; at 3.7 µM -22% | [12]; at 11.0 µM -18% | [12]; at 33.0 µM -11% | [12]; at 100.0 µM 16% | [13]; [17] 6% | [13]; [18] 40% | [14]; at 1.2 µM -22% | [14]; at 3.7 µM -26% | [14]; at 11.0 µM -16% | [14]; at 33.0 µM -1% | [14]; at 100.0 µM 46%

O=C(O)/C=C\C(=O)Nc1ccc2c(c1)Cc1cc(Cl)ccc1-2
inactive: [1]; at 1.2 µM -3% | [1]; at 3.7 µM -3% | [1]; at 11.0 µM -3% | [1]; at 33.0 µM 2% | [1]; at 100.0 µM 19% | [2]; at 1.2 µM -3% | [2]; at 3.7 µM -3% | [2]; at 11.0 µM -6% | [2]; at 33.0 µM -5% | [2]; at 100.0 µM 0% | [3]; at 1.2 µM -3% | [3]; at 3.7 µM 8% | [3]; at 11.0 µM 14% | [3]; at 33.0 µM 28% | [15]; at 1.2 µM -3% | [15]; at 3.7 µM -5% | [15]; at 11.0 µM -1% | [15]; at 33.0 µM -4% | [15]; at 100.0 µM 22% | [4]; at 1.2 µM -3% | [4]; at 3.7 µM -4% | [4]; [17] 12% | [4]; at 11.0 µM -2% | [4]; at 33.0 µM 1% | [4]; [18] 7% | [4]; at 50.0 µM -6.3% | [4]; at 100.0 µM 19% | [5]; at 1.2 µM -4% | [5]; at 3.7 µM -1% | [5]; [17] -1% | [5]; at 11.0 µM -2% | [5]; at 33.0 µM 1% | [5]; [18] -4% | [5]; at 50.0 µM 1.65% | [5]; at 100.0 µM 10% | [7]; [17] -1% | [7]; [18] 33% | [7]; at 50.0 µM 34.1% | [8]; at 1.2 µM -4% | [8]; at 3.7 µM -7% | [8]; at 11.0 µM -11% | [8]; at 33.0 µM -13% | [8]; at 100.0 µM -3% | [9]; [17] -5% | [9]; [18] 15% | [10]; at 1.2 µM -4% | [10]; at 3.7 µM -5% | [10]; [17] -4% | [10]; at 11.0 µM -7% | [10]; at 33.0 µM -7% | [10]; [18] -7% | [10]; at 50.0 µM 11.9% | [10]; at 100.0 µM -1% | [11]; at 1.2 µM -3% | [11]; at 3.7 µM -3% | [11]; at 11.0 µM -5% | [11]; at 33.0 µM -3% | [11]; at 100.0 µM 11% | [12]; at 1.2 µM -2% | [12]; at 3.7 µM -1% | [12]; at 11.0 µM 1% | [12]; at 33.0 µM 4% | [12]; at 100.0 µM 27% | [16]; at 1.2 µM -2% | [16]; at 3.7 µM 0% | [16]; at 11.0 µM 4% | [16]; at 33.0 µM 10% | [16]; at 100.0 µM 50% | [13]; [17] 2% | [13]; [18] 59% | [13]; at 50.0 µM 54.1% | [14]; at 1.2 µM 0% | [14]; at 3.7 µM 5% | [14]; at 11.0 µM 18% | [14]; at 33.0 µM 34%
active: [3]; at 100.0 µM 81% | [9]; at 50.0 µM 80.3% | [14]; at 100.0 µM 80%

O=C1C(CCSc2ccccc2)C(=O)N(c2ccccc2)C1c1ccccc1 (stereo unspecified)
inactive: [1]; at 1.2 µM 23% | [1]; at 3.7 µM 24% | [1]; at 11.0 µM 49% | [2]; at 1.2 µM -32% | [2]; at 3.7 µM -14% | [2]; at 11.0 µM 17% | [3]; at 1.2 µM -4% | [3]; at 3.7 µM -12% | [3]; at 11.0 µM -15% | [3]; at 33.0 µM 0% | [3]; at 100.0 µM -11% | [4]; at 1.2 µM 12% | [4]; at 3.7 µM 17% | [4]; [17] 28% | [4]; at 11.0 µM 35% | [5]; at 1.2 µM 11% | [5]; at 3.7 µM 13% | [5]; [17] 47% | [5]; at 11.0 µM 29%
active: [1]; at 33.0 µM 96% | [1]; at 100.0 µM 89% | [2]; at 33.0 µM 96% | [2]; at 100.0 µM 88% | [4]; at 33.0 µM 96% | [4]; [18] 85% | [4]; at 50.0 µM 90.9% | [4]; at 100.0 µM 89% | [5]; at 33.0 µM 95% | [5]; [18] 99% | [5]; at 50.0 µM 91.4%
